Measured values as given in the supplement of paper PMC10849652.
Targets with a hit are over-represented here; the source holds about 7,900 in all. About 0.6% of all pairs of compound and target were hits.

compound: c1cn2cc(-c3ccc4cn[nH]c4c3)nc(Nc3ccc(N4CCOCC4)cc3)c2n1 [entospletinib]; assay: log2 fold change, soluble protein after heating vs DMSO (PISA); higher = thermal stabilisation; K562 cells, 10 uM, 30 min; active = over 0.2 and 3.5 SD of the protein, either way, in both replicates (recomputed)
Summary of the method: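 Thermal stability values are relative to control samples and come from duplicates. They are expressed as log2 fold changes. For measurement, K562 cells (2×10^6 cells/mL) received 10 μM compound for 30 min, and aliquots were heated for 3 min over 48°C-58°C, pooled, and extracted at 4°C in PBS with 0.5% NP-40. Soluble protein, the supernatant after 21,000xg for 90 min, was quantified by TMTpro 16plex LC-MS/MS with equalised channel sums.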

Sequence of UniProt Q13242 (Q13242 whole entry, looked up): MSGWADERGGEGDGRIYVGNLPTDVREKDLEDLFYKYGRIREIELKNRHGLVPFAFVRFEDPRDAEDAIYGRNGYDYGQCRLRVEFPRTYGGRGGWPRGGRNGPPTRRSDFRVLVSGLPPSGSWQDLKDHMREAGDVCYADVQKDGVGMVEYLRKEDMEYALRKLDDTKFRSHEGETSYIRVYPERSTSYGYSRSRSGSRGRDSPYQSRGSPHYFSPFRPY
Sequence of UniProt Q15005 (Q15005 whole entry, looked up): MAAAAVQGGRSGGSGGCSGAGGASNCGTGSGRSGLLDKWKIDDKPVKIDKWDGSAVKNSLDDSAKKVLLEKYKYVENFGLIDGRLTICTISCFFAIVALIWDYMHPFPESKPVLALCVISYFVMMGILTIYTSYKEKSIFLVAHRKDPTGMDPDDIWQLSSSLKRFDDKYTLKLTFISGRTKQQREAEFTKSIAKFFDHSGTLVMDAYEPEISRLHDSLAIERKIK
Sequence of UniProt Q969X1 (Q969X1 whole entry, looked up): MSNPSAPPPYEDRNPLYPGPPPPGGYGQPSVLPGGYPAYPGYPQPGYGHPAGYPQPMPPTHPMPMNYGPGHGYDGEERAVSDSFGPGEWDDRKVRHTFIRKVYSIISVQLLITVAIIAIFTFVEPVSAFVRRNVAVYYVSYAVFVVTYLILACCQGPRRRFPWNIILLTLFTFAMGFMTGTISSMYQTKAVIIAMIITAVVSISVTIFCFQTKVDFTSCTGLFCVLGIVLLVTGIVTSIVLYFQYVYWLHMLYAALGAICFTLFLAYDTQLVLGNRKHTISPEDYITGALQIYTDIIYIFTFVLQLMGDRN
Sequence of UniProt P53597 (P53597 whole entry, looked up): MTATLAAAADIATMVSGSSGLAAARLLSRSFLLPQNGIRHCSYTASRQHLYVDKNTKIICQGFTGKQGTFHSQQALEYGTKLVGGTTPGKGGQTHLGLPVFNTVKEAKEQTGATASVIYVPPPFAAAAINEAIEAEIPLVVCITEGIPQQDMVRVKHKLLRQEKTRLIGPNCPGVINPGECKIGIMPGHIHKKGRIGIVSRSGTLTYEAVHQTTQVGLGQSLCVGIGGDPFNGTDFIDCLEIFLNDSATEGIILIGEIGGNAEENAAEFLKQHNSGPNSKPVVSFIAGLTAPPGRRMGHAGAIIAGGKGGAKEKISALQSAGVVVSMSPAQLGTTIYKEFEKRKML
Sequence of UniProt Q9Y5J6 (Q9Y5J6 whole entry, looked up): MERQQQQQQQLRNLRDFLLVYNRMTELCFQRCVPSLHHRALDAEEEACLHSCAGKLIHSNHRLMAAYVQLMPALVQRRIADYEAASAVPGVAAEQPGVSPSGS
Sequence of UniProt Q99523 (Q99523 whole entry, looked up): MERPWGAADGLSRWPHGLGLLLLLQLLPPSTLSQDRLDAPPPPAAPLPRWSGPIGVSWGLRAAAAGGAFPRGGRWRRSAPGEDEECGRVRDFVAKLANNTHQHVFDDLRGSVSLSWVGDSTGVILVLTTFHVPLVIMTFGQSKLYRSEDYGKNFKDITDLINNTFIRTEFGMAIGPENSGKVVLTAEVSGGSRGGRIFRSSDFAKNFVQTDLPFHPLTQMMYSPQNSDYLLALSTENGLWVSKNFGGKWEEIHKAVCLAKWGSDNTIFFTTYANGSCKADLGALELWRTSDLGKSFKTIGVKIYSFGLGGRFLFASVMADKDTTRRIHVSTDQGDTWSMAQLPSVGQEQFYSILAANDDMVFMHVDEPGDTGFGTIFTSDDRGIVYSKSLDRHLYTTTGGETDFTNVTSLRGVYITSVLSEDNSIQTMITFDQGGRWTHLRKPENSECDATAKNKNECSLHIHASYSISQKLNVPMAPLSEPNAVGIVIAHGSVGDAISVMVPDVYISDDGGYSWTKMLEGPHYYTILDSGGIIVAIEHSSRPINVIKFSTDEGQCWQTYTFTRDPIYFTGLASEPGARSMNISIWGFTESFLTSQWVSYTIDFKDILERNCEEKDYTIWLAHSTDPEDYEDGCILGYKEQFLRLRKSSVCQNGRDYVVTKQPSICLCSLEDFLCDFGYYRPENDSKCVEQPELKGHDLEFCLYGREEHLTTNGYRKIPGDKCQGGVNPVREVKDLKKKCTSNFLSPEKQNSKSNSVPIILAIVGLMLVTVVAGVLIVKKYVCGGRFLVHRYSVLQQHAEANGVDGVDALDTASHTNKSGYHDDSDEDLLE
Sequence of UniProt Q8IWA5 (Q8IWA5 whole entry, looked up): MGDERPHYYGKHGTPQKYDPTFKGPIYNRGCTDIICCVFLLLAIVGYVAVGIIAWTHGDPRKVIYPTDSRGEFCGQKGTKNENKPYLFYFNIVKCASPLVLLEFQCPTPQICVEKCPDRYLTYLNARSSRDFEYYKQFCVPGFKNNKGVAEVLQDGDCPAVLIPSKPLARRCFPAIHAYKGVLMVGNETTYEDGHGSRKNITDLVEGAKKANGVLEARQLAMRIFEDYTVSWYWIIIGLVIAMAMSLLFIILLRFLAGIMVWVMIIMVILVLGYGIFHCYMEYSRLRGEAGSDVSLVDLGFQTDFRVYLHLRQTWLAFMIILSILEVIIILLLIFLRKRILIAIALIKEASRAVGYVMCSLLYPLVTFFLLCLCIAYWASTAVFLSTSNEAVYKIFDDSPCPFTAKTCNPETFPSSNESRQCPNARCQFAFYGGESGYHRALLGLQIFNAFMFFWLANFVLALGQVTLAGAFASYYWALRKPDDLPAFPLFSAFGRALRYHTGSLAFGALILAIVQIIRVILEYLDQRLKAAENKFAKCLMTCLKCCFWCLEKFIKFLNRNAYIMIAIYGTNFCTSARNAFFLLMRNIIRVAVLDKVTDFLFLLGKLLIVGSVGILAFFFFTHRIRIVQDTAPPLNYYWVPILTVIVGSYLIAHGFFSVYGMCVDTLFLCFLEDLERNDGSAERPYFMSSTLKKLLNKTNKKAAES
Sequence of UniProt Q08945 (Q08945 whole entry, looked up): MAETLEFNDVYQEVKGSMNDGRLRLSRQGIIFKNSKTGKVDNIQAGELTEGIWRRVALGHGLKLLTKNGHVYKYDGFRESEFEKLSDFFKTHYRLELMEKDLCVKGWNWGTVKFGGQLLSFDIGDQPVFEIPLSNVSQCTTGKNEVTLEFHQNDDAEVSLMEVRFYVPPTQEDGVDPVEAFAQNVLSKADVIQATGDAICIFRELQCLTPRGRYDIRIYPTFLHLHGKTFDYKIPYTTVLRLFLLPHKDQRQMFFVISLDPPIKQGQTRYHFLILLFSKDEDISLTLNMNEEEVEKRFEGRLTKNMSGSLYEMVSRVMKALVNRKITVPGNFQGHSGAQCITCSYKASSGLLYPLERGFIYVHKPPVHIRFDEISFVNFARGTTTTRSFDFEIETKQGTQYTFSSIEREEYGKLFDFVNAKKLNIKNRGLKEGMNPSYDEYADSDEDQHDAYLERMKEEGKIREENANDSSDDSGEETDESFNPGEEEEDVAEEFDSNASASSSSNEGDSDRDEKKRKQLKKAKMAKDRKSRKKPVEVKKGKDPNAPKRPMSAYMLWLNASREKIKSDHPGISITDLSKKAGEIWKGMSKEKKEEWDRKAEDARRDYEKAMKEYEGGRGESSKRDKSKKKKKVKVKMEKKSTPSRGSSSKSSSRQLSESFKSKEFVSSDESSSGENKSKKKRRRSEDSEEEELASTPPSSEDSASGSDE
Sequence of UniProt P55061 (P55061 whole entry, looked up): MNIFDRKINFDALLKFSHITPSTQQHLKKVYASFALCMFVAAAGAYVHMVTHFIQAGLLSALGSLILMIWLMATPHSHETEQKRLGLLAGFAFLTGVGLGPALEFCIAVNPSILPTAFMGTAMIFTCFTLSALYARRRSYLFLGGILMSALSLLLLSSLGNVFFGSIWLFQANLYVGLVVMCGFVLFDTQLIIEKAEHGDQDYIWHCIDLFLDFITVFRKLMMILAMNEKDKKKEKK
Sequence of UniProt Q92581 (Q92581 whole entry, looked up): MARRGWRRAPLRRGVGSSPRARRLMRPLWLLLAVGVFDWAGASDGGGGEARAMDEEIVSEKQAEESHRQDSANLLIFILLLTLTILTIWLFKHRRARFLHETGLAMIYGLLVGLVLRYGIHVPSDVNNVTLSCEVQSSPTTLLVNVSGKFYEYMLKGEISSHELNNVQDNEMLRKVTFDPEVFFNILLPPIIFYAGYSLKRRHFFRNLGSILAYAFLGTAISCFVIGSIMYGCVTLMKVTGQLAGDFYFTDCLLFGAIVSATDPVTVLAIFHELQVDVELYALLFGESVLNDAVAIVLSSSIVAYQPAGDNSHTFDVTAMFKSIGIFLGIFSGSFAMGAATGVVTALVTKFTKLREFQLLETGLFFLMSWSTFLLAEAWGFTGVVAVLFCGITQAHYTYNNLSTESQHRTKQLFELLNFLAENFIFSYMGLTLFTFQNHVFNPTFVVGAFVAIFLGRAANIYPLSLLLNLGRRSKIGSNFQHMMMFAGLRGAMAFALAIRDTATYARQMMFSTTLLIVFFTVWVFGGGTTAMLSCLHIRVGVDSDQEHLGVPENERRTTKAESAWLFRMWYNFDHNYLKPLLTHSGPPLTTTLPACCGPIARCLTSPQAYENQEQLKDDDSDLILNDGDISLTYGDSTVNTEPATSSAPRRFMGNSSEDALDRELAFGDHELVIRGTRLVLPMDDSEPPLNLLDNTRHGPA
Sequence of UniProt P62072 (P62072 whole entry, looked up): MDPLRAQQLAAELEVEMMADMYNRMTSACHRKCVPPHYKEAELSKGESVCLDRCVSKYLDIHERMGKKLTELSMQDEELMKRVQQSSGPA
Sequence of UniProt Q969G3 (Q969G3 whole entry, looked up): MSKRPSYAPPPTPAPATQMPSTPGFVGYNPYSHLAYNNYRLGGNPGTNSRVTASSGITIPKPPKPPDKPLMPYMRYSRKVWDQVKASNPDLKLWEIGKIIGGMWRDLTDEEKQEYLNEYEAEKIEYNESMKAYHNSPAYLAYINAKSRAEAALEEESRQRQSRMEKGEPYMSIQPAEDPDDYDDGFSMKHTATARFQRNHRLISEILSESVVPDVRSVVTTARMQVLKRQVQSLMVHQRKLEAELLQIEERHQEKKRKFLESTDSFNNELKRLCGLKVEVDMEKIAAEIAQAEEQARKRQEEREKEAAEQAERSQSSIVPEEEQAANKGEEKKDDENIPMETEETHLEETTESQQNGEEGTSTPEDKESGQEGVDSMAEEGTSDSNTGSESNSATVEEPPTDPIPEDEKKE

log2 fold change, inactive:
SMAP (UniProt O00193) 0.07
TIMM10 (UniProt P62072) 0.009
TLK1 (UniProt Q9UKI8) 0.001
SLC9A6 isoform 3 (UniProt Q92581) 0.052
SORT1 (UniProt Q99523) 0.05
TMBIM1 (UniProt Q969X1) -0.019
SRSF9 (UniProt Q13242) 0.094
TAX1BP1 (UniProt Q86VP1) 0.029
TFB2M (UniProt Q9H5Q4) -0.011
SLC44A2 isoform 2 (UniProt Q8IWA5) -0.085
TIMM10B (UniProt Q9Y5J6) 0.045
SSBP4 (UniProt Q9BWG4) 0.119
TMBIM6 isoform 2 (UniProt P55061) -0.038
STK4 (UniProt Q13043) -0.024
SUCLG1 (UniProt P53597) -0.041
SPCS2 (UniProt Q15005) -0.145
SSRP1 (UniProt Q08945) -0.027
SPECC1 (UniProt Q5M775) 0.085
SRPRA (UniProt P08240) -0.052
ST6GAL1 (UniProt P15907) 0.098
SLC38A9 (UniProt Q8NBW4) 0.019
TBC1D2 (UniProt Q9BYX2) -0.015
SMARCE1 (UniProt Q969G3) -0.117
